# From ChEMBL document CHEMBL1961873, “Compounds: GSK PKIS; Assays: Nanosyn kinase panel” (2012)
# Key:
# [1] = biological target: Sphingosine kinase 1 (Homo sapiens) (UniProt Q9NYA1); conditions: at 1 µM;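 also: mean SPHK1 inhibition value reported from the GSK PKIS kinase panel screen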
# [2] = biological target: T1, Sphingosine kinase 2 (Homo sapiens) (UniProt Q9NRA0); conditions: at 0.1 µM
# T1 sequence (whole entry): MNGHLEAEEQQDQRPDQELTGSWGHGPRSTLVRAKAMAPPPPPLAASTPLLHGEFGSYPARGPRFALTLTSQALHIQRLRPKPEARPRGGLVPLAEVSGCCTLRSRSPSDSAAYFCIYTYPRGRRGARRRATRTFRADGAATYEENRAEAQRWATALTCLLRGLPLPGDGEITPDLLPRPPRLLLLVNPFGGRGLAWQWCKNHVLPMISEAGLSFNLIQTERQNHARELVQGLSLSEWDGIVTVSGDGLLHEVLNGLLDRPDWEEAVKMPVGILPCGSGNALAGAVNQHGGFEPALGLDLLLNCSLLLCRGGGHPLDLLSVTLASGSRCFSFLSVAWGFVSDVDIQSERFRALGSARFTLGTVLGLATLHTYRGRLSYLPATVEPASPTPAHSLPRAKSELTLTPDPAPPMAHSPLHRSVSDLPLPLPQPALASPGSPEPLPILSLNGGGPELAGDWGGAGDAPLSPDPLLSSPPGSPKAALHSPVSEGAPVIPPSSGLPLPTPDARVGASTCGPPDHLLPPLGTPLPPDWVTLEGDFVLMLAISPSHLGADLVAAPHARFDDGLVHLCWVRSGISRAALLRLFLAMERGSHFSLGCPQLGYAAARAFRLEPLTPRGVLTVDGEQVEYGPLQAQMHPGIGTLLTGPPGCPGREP
# [3] = biological target: T1, Sphingosine kinase 2 (Homo sapiens); conditions: at 1 µM
# [4] = biological target: Casein kinase II subunit alpha (Homo sapiens) (UniProt P68400); conditions: at 0.1 µM
# [5] = biological target: Casein kinase II subunit alpha (Homo sapiens) (UniProt P68400); conditions: at 1 µM
# [6] = biological target: T2, Inhibitor of nuclear factor kappa-B kinase subunit alpha (Homo sapiens) (UniProt O15111); conditions: at 0.1 µM
# T2 sequence (whole entry): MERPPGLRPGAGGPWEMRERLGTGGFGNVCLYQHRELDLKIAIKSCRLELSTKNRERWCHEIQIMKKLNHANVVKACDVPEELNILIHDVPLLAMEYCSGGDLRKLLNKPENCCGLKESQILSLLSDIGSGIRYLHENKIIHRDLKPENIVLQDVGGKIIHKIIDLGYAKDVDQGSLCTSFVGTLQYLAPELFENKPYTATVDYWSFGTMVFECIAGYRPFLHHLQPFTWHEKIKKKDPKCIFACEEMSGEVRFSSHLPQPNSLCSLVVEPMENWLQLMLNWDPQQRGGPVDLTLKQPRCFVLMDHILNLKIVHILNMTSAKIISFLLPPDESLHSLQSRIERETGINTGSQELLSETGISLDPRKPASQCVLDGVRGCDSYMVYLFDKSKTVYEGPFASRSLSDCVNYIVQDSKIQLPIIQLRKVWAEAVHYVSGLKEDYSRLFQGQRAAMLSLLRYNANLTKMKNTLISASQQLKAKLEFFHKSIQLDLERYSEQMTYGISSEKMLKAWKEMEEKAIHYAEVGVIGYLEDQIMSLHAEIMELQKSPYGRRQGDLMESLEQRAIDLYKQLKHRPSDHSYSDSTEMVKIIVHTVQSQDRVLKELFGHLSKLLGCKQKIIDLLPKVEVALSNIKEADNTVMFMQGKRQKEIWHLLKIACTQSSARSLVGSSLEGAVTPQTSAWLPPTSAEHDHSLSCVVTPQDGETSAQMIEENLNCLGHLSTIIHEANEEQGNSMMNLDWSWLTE
# [7] = biological target: T2, Inhibitor of nuclear factor kappa-B kinase subunit alpha (Homo sapiens); conditions: at 1 µM
# [8] = biological target: T3, Inhibitor of nuclear factor kappa-B kinase subunit beta (Homo sapiens) (UniProt O14920); conditions: at 0.1 µM
# T3 sequence (whole entry): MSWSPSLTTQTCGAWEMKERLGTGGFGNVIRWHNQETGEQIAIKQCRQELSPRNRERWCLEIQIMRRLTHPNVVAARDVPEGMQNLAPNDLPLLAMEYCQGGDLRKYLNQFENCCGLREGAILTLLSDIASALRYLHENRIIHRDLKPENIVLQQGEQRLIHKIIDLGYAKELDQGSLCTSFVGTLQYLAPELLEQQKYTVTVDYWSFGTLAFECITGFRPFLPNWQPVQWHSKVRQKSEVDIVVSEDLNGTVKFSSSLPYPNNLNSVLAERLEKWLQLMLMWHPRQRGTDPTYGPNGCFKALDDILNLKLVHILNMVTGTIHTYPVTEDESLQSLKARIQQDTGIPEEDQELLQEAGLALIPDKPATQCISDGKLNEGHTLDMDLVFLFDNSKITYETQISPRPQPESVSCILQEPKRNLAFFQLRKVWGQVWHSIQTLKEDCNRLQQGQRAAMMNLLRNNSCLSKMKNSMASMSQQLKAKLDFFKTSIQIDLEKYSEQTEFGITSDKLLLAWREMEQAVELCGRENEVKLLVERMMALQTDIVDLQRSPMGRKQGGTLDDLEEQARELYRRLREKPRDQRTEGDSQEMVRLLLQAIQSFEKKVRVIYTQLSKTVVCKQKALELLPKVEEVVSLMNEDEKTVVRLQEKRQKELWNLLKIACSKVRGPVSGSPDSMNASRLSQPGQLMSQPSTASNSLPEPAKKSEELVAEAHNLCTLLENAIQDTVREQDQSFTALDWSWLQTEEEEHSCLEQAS
# [9] = biological target: T3, Inhibitor of nuclear factor kappa-B kinase subunit beta (Homo sapiens); conditions: at 1 µM
# [10] = biological target: T4, Inhibitor of nuclear factor kappa-B kinase subunit epsilon (Homo sapiens) (UniProt Q14164); conditions: at 0.1 µM
# T4 sequence (whole entry): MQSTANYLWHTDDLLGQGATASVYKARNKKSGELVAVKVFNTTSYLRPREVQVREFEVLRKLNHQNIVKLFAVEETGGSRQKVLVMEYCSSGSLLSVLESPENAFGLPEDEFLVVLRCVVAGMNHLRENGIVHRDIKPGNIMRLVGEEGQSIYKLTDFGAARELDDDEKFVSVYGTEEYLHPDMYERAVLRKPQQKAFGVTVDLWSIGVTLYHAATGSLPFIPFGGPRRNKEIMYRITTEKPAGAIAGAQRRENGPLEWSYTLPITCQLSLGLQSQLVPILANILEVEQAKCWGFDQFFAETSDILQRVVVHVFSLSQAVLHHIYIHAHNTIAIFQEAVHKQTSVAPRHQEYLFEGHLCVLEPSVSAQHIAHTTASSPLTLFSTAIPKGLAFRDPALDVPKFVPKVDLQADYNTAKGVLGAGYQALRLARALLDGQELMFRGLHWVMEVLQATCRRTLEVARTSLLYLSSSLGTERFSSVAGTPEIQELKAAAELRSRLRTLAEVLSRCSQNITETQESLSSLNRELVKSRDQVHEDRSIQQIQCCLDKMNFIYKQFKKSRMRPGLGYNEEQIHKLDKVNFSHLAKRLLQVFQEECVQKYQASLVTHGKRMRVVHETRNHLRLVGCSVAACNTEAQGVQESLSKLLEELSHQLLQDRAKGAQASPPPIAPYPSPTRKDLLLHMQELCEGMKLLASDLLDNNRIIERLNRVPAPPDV
# [11] = biological target: T4, Inhibitor of nuclear factor kappa-B kinase subunit epsilon (Homo sapiens); conditions: at 1 µM
# [12] = biological target: T5, Serine/threonine-protein kinase Nek1 (Homo sapiens) (UniProt Q96PY6); conditions: at 0.1 µM
# T5 sequence (whole entry): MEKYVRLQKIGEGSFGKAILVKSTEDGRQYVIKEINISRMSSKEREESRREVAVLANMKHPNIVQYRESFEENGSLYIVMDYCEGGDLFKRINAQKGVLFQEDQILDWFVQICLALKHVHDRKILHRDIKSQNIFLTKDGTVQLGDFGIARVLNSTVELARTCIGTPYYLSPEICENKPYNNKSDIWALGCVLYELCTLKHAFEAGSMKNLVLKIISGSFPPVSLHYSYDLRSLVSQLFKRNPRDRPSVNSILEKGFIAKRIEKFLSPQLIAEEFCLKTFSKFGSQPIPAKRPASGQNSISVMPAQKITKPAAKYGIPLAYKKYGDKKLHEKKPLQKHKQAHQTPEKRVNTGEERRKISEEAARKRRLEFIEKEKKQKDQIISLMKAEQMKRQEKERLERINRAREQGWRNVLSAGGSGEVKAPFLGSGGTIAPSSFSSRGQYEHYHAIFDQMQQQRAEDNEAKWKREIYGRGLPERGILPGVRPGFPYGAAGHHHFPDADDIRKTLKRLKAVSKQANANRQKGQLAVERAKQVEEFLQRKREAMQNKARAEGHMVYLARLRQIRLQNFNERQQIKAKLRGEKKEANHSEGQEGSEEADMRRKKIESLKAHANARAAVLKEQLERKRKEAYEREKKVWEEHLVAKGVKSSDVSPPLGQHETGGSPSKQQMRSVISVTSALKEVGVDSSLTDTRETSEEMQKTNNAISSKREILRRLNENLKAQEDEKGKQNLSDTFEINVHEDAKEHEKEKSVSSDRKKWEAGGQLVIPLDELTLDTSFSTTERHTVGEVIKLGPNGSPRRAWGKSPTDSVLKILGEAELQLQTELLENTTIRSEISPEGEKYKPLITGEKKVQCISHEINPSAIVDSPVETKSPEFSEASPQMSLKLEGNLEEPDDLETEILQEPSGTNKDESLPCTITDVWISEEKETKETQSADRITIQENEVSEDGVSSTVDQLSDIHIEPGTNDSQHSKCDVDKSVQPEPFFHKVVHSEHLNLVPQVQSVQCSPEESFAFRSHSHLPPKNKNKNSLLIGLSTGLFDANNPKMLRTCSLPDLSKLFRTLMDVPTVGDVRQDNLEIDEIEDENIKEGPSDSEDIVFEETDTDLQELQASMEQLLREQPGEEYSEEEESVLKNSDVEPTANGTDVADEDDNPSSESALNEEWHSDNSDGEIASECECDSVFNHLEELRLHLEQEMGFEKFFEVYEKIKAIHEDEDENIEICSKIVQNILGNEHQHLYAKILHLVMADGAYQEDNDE
# [13] = biological target: T5, Serine/threonine-protein kinase Nek1 (Homo sapiens); conditions: at 1 µM
# [14] = biological target: T6, Serine/threonine-protein kinase Nek2 (Homo sapiens) (UniProt P51955); conditions: at 0.1 µM
# T6 sequence (whole entry): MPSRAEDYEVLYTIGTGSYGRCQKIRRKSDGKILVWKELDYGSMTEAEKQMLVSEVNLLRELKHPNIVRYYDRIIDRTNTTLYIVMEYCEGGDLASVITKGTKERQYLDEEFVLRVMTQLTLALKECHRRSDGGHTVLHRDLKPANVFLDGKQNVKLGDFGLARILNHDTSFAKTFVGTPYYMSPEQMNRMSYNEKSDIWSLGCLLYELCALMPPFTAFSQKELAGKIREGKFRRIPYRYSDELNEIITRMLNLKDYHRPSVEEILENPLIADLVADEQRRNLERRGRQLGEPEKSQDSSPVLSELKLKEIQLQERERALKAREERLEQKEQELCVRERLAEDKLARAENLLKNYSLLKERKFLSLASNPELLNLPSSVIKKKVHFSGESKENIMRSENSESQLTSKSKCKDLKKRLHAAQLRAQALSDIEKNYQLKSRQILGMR
# [15] = biological target: T6, Serine/threonine-protein kinase Nek2 (Homo sapiens); conditions: at 1 µM
# [16] = biological target: Serine/threonine-protein kinase Nek6 (Homo sapiens) (UniProt Q9HC98); conditions: at 0.1 µM
# [17] = biological target: Serine/threonine-protein kinase Nek6 (Homo sapiens) (UniProt Q9HC98); conditions: at 1 µM
# [18] = biological target: Serine/threonine-protein kinase Nek7 (Homo sapiens) (UniProt Q8TDX7); conditions: at 0.1 µM
# [19] = biological target: Serine/threonine-protein kinase Nek7 (Homo sapiens) (UniProt Q8TDX7); conditions: at 1 µM
# [20] = biological target: T7, Serine/threonine-protein kinase Nek9 (Homo sapiens) (UniProt Q8TD19); conditions: at 0.1 µM;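 also: reported value is the mean percent inhibition of NEK9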
# T7 sequence (whole entry): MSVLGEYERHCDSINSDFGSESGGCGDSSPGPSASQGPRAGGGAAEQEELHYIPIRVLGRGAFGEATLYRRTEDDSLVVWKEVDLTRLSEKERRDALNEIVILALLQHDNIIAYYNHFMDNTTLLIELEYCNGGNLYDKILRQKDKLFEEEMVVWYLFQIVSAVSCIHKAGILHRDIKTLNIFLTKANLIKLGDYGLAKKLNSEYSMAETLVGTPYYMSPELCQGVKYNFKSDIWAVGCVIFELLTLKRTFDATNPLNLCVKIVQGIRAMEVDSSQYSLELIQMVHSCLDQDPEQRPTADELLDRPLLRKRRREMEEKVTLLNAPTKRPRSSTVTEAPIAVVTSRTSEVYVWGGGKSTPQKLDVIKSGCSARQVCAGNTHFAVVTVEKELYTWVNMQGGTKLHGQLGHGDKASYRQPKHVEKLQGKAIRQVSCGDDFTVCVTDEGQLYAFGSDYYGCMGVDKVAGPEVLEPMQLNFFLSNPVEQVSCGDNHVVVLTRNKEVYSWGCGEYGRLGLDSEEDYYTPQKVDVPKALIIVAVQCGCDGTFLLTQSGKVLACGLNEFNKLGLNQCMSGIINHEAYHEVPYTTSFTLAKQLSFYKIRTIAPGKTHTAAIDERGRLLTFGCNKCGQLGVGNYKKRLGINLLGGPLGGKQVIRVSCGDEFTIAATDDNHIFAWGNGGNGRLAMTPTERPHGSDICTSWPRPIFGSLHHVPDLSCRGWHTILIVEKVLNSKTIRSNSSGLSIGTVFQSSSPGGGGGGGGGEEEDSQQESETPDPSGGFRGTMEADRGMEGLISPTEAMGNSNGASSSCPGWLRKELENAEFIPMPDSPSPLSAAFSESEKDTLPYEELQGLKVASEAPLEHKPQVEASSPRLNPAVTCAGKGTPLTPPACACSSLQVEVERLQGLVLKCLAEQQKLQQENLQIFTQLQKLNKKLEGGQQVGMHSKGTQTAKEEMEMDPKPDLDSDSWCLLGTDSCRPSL
# Sequence of Serine/threonine-protein kinase Nek6 (Homo sapiens) (Q9HC98 whole entry): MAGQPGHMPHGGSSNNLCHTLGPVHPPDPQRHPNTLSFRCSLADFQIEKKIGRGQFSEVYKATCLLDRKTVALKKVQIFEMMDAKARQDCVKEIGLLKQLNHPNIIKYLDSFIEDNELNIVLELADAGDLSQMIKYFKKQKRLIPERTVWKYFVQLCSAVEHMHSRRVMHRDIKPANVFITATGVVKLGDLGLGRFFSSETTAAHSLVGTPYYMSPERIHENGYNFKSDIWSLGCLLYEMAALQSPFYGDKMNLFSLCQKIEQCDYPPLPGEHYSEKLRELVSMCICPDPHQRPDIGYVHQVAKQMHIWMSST
# Sequence of Casein kinase II subunit alpha (Homo sapiens) (P68400 whole entry, looked up): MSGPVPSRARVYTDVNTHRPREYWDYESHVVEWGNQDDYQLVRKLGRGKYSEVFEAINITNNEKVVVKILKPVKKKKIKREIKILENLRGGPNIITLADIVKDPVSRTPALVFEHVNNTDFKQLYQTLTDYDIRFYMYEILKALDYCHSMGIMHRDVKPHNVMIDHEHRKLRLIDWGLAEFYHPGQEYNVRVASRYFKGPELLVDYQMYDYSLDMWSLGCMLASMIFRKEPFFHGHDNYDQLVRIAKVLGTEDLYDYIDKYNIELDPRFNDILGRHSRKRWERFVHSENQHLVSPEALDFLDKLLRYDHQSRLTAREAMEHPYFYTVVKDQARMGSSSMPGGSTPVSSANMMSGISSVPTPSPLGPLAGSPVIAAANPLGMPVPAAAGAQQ
# Sequence of Serine/threonine-protein kinase Nek7 (Homo sapiens) (Q8TDX7 whole entry, looked up): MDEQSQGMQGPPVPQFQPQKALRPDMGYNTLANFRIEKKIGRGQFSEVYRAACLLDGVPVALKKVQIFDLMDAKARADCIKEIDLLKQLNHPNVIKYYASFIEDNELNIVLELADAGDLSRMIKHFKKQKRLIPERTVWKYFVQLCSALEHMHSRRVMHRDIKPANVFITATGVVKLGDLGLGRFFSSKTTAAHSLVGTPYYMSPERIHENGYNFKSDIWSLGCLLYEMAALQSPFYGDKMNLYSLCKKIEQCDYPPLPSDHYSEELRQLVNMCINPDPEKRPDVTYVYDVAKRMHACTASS
# Sequence of Sphingosine kinase 1 (Homo sapiens) (Q9NYA1 whole entry): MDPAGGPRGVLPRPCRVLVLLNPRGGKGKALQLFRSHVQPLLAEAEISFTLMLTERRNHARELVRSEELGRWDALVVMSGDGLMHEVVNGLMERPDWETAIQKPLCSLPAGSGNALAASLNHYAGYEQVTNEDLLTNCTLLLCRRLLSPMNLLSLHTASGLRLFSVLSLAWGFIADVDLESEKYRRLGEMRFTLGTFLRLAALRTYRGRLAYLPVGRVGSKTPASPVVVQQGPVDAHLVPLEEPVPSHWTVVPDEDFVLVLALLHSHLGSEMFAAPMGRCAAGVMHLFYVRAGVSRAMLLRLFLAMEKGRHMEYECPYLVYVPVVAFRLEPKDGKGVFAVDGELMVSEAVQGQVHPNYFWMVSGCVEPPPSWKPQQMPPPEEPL
structure (smiles),measurement,setting,value
COc1cc2ncn(-c3cc(O[C@H](C)c4ccccc4Cl)c(C(N)=O)s3)c2cc1OC,inhibition,[1],-3.88%
same,inhibition,[2],0.33%
same,inhibition,[3],-2.47%
same,inhibition,[4],5.76%
same,inhibition,[5],19.5%
same,inhibition,[6],6.13%
same,inhibition,[7],9.16%
same,inhibition,[8],3.99%
same,inhibition,[9],6.57%
same,inhibition,[10],8.51%
same,inhibition,[11],6.91%
same,inhibition,[12],29.8%
same,inhibition,[13],67.8%
same,inhibition,[14],12.1%
same,inhibition,[15],48.8%
same,inhibition,[16],2.67%
same,inhibition,[17],4.93%
same,inhibition,[18],3.58%
same,inhibition,[19],4.26%
same,inhibition,[20],62%
